From PubChem BioAssay (Tox21)
Records with an inconclusive call do not appear. Unmarked numbers belong to inactive results. Active and inactive are the calls of the source. The call rests on the fitted dose curve; in most records, active means well fitted cell-killing curve with a large enough effect in the repeat runs; inconclusive means weak or mixed curves, or effect the other way; inactive means flat fitted curve, though single readings scatter.

Assay: qHTS assay to identify small molecule antagonists of the androgen receptor (AR) signaling pathway using the MDA cell line in the presence of 0.5 nM R1881 - cell viability counter screen (AID 1259242); further: nearly all actives have a fitted effect of over 45% in size
Details: MDA-kb2 viability, CellTiter-Fluor protease fluorescence, 16 h; series mostly up to 92.4 µM; viability change, negative = cytotoxic: at the top concentration
How it was run: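 R1881 at 0.5 nM final stimulated MDA-kb2 cells during 16 hr compound treatment at 37C. Cytotoxicity read: CellTiter-Fluor fluorescence after 30 min.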
On the % scale 0 is the no-effect control and ±100 the full control effect; potency means the concentration at half of the fitted maximal effect.

In the case of `O=C(Nc1ccccc1)c1cc(Cl)ccc1O`, the Potency is reported as 17.2 µM (active).
With `CCCCCN=C(N)N/N=C/c1c[nH]c2ccc(OC)cc12` the Potency was 13.3 µM (active).

In order of rising “viability change, negative = cytotoxic” value:
1. CCCCC/C=C\C=C\C(=O)OCC  -25%
2. CCN(CC)c1ccc(C=O)c(O)c1  -10.2%
3. Brc1cc(Br)cc(Br)c1  -3.78%
4. CCC(=O)OC/C=C(\C)CCC=C(C)C  -2.08%
5. CCc1cccc(C)c1N(C(=O)C(=O)O)C(C)COC (stereo not drawn)  -1.18%
6. C=CC(=O)O[C@H]1C[C@@H]2CC[C@@]1(C)C2(C)C  -0.889%
7. CC/C=C(\C)C=O  -0.257%
8. CCC1(C)C(=O)N(Cl)C(=O)N1Cl (stereo not drawn)  0.186%
9. CC(=O)CC(N)=O  0.464%
10. C=Cc1ccncc1  0.548%
11. N#Cc1ccc(C/C(=N/NC(=O)Nc2ccc(OC(F)(F)F)cc2)c2cccc(C(F)(F)F)c2)cc1  0.835%
12. C/C=C/C(=O)OCC(C)C  1.06%
13. CSc1nnc(C(C)(C)C)c(=O)[nH]1  1.16%
14. CCOC(=O)OC(=O)OCC  1.37%
15. Cc1cccc2c1ccc1ccccc12  1.39%
16. O=C1CCCCCCCCCCCCCC1  2.56%
17. CC(C=O)c1ccccc1 (stereo not drawn)  3.42%
18. O=C1CCC/C=C\CCCCCCCCCC1  4.38%

In order of rising “viability change, negative = cytotoxic” value:
1. O=C(Nc1ccc([N+](=O)[O-])cc1)Nc1ccc([N+](=O)[O-])cc1 (tested in a mixture with another compound)  -4.99% [at 42.5 µM]
2. CC(C)(C)c1cc(CCC(=O)OCCSCCOC(=O)CCc2cc(C(C)(C)C)c(O)c(C(C)(C)C)c2)cc(C(C)(C)C)c1O  4.33% [at 42.5 µM]

`CCCCCCCCCCCCS(=O)(=O)Cl` showed a viability change, negative = cytotoxic of -2.53% [at 19 µM].
